# Test results taken from article PMC12431657, “Discovery and mechanistic insights of dibenzoylmethane as a broad spectrum inhibitor of coronavirus” (PLOS Pathogens, 2025).
# Counter-ions that a name gives are not always drawn. Like-named read-outs stand apart in the source and are kept apart here. Out of some 3,300 compounds screened, about 60 (2%) showed an effect of 50% or more. This is one part of a sample in which strong results are shown more often than they occur.
# System: HCoV-OC43
# Parameters: species or system RD; HTS, protection from HCoV-OC43 induced cell death, luminescent cell viability (CellCounting-Lite 2.0), inhibition rate
# Settings: 24 h post infection, 1 h compound pre-incubation, 10 µM, inhibitor
SMILES,OC43 Inhibition rate [%],"OC43 Inhibition rate (OC43 Inhibition rate, 24 h) [%]"
C=C1[C@@H](C)[C@H]2[C@H](Cc3ccccc3)NC(=O)[C@]23OC(=O)/C=C/[C@H](O)CCC[C@@H](C)C/C=C/[C@H]3[C@@H]1O [Cytochalasin B],63,
O=c1c(-c2ccc(O)cc2)coc2cc(O)cc(O)c12 [Genistein],6.8,
O=C(O)c1ccc(=O)oc1 [Coumalic acid],10.5,
C[C@@H]1[C@H](O)[C@@H](C)/C=C/C=C/C=C/C=C/C=C/C=C/C=C/[C@H](O[C@@H]2O[C@H](C)[C@@H](O)[C@H](N)[C@@H]2O)C[C@@H]2O[C@](O)(C[C@@H](O)C[C@@H](O)[C@H](O)CC[C@@H](O)C[C@@H](O)CC(=O)O[C@H]1C)C[C@H](O)[C@H]2C(=O)O [amphotericin B],103.7,
CCC/C=C\C=C\CCCCCCCCCO [Bombykol],1.1,
C[C@]12CC[C@@H](O)C[C@H]1CC[C@@H]1[C@@H]2[C@@H](O)C[C@@]2(C)[C@H]1CC[C@]2(O)C(=O)CO [Tetrahydrocortisol],-0.2,
CC(C)=CCC[C@](C)(O)[C@@H]1CC=C(C)CC1 [Levomenol],,-0.7
COc1ccc(-c2oc3c(CC=C(C)C)c(O)cc(O)c3c(=O)c2O[C@@H]2O[C@@H](C)[C@H](O)[C@@H](O)[C@H]2O[C@@H]2O[C@@H](C)[C@H](O)[C@@H](O)[C@H]2O)cc1 [2''-O-Rhamnosylicariside II],0.3,
CC(=O)c1cc2c(CO)cc(O)cc2oc1=O [Armillarisin A],-0.4,
N[C@H](C(=O)O)[C@@H]1CC(Cl)=NO1 [Acivicin (hydrochloride)],61.6,
Cn1cnc2c(ncn2[C@@H]2O[C@H](CO)[C@@H](O)[C@H]2O)c1=O [1-Methylinosine],0.1,
CCC/C=C1\OC(=O)C2=C1CC[C@H](O)[C@H]2O [Senkyunolide I],-0.4,
"Cn1cc(C(=O)O)ccc1=O [1-Methyl-6-oxo-1,6-dihydropyridine-3-carboxylic acid]",0.2,
"CC1(C)[C@H](OC(=O)c2ccccc2)CC[C@]2(C)C3=CC[C@@]4(C)[C@@H]5C[C@](C)(COC(=O)c6ccccc6)CC[C@]5(C)CC[C@]4(C)C3=CC[C@@H]12 [3,29-O-Dibenzoyloxykarounidiol]",-4.4,
O=C(c1ccccc1)c1ccccc1 [Benzophenone],-0.1,
O=c1cc(-c2ccc(O)cc2)oc2c([C@@H]3O[C@H](CO)[C@@H](O)[C@H](O)[C@H]3O)c(O)c([C@@H]3OC[C@@H](O)[C@H](O)[C@H]3O)c(O)c12 [Vicenin-1],-1.7,
CC1(C)CCC[C@]2(C)[C@H]3CCO[C@]3(C)CC[C@@H]12 [Ambroxide],-0.5,
COc1ccc(-c2oc3c(CC=C(C)C)c(O)cc(O)c3c(=O)c2O)cc1 [Icaritin],0.1,
C[C@H]1[C@H](C)CC[C@]2(C)CC[C@]3(C)C(=CC[C@@H]4[C@@]5(C)CC[C@@H](O)[C@](C)(C(=O)O)[C@@H]5CC[C@]43C)[C@H]12 [β-Boswellic acid],-0.2,

SMILES,OC43 Inhibition rate [%],"OC43 Inhibition rate (OC43 Inhibition rate, 24 h) [%]"
CC(=O)O[C@@]12CO[C@@H]1C[C@H](O)[C@@]1(C)C(=O)[C@H](O)C3=C(C)[C@@H](OC(=O)[C@H](O)[C@@H](NC(=O)c4ccccc4)c4ccccc4)C[C@@](O)([C@@H](OC(=O)c4ccccc4)[C@H]21)C3(C)C [10-Deacetyltaxol],0.2,
COC(=O)C1=CO[C@@H](O[C@@H]2O[C@H](CO)[C@@H](O)[C@H](O)[C@H]2O)[C@@H]2[C@@]3(C)O[C@H]3[C@@H](O)[C@]12O [Sesamoside],-1.2,
COc1ccc([C@H]2OC[C@H]3[C@@H]2CO[C@@H]3c2ccc(OC)c(OC)c2)cc1OC [Pinoresinol dimethyl ether],,1.1
COc1cc([C@H]2Oc3cc([C@H]4Oc5cc(O)cc(O)c5C(=O)[C@@H]4O)ccc3O[C@@H]2CO)ccc1O [Silibinin],,1.4
C=C1C[C@@]23CC[C@H]4[C@@](C)(CCC[C@@]4(C)C(=O)O[C@@H]4O[C@H](CO)[C@@H](O)[C@H](O)[C@H]4O[C@@H]4O[C@H](CO)[C@@H](O)[C@H](O)[C@H]4O)[C@@H]2CC[C@]1(O[C@@H]1O[C@H](CO)[C@@H](O)[C@H](O[C@@H]2O[C@H](CO)[C@@H](O)[C@H](O)[C@H]2O)[C@H]1O[C@@H]1O[C@H](CO)[C@@H](O)[C@H](O)[C@H]1O)C3 [Rebaudioside D],1.1,
C[C@@H]1C/C=C/C=C/C=C/C=C/[C@H](O[C@@H]2O[C@H](C)[C@@H](O)[C@H](N)[C@@H]2O)C[C@@H]2O[C@](O)(C[C@@H](O)C[C@H]3O[C@@H]3/C=C/C(=O)O1)C[C@H](O)[C@H]2C(=O)O [Natamycin],-0.1,
CC1=CC(=O)C(C(C)C)CC1 (centres unmarked) [Piperitone],-0.8,
CC(C)=CCc1c(O)cc(O)c2c(=O)cc(-c3ccc(O)cc3)oc12 [Licoflavone C],7.3,
CCC/C=C1\OC(=O)C2=C1CC[C@@H](O)[C@H]2O [Senkyunolide H],-0.5,
O=C(CCc1ccc(O)c(O)c1)NCCCNCCCCNCCCNC(=O)CCc1ccc(O)c(O)c1 [Kukoamine A],2.2,
CC(C)=CCc1c(-c2ccc(O)cc2O)oc2c3c(cc(O)c2c1=O)OC(C)(C)C=C3 [Morusin],5.8,
C=C[C@H]1CN2CC[C@@]3(C(=O)Nc4ccccc43)[C@@H]2C[C@@H]1/C(=C\OC)C(=O)OC [Isocorynoxeine],-0.3,
CC(C)=CCc1c(O)cc(O)c2c(=O)c(O[C@@H]3O[C@@H](C)[C@H](O)[C@@H](O)[C@H]3O)c(-c3ccc(O)cc3)oc12 [IKarisoside A],14.9,
CCCCC1OC(=O)C2=CCCCC21 (centres unmarked) [Sedanolide],-0.1,
CC(C)=CCc1cc(-c2coc3cc(O)cc(O)c3c2=O)cc(O)c1O [Glycyrrhisoflavone],2.1,
CC(=O)O[C@@H]1CC[C@@]2(C)[C@@H](CC[C@]3(C)[C@@H]2[C@H](O)C=C2[C@@H]4[C@@H](C)[C@H](C)CC[C@]4(C)CC[C@]23C)[C@@]1(C)C(=O)O [3-O-Acetyl-11-hydroxy-beta-boswellic acid],15.2,
O=C(O)c1ccccc1 [Benzoic acid],-0.2,
C=C1C(=O)O[C@H]2C[C@@H](C)[C@@H]3CCC(=O)[C@@]3(C)[C@@H](OC(C)=O)[C@H]12 [Ergolide],10.6,
CC(C)=CCc1c(O)cc(O)c2c(=O)c(-c3ccc(O)cc3)coc12 [Lupiwighteone],63.3,

SMILES,OC43 Inhibition rate [%],"OC43 Inhibition rate (OC43 Inhibition rate, 24 h) [%]"
Oc1cc(O)cc(/C=C/c2c(O)cccc2O)c1 [Gnetol],-1,
CCCCCCCCCC(O)CC(=O)O (centres unmarked) [3-Hydroxydodecanoic acid],-3.9,
Nc1ncnc2c1ncn2[C@@H]1O[C@H](CO)C[C@H]1O [Cordycepin],-0.3,
COc1ccc(-c2oc3c(CC=C(C)C)c(O[C@@H]4O[C@H](CO)[C@@H](O)[C@H](O)[C@H]4O)cc(O)c3c(=O)c2O[C@@H]2O[C@@H](C)[C@H](O)[C@@H](O)[C@H]2O[C@@H]2OC[C@@H](O)[C@H](O)[C@H]2O)cc1 [Epimedin B],1,
CC(C)=CCc1c(O)ccc(-c2coc3cc(O)cc(O)c3c2=O)c1O [Licoisoflavone A],59.7,
CC(=O)O[C@@H]1CC[C@@]2(C)[C@@H](CC[C@]3(C)[C@@H]2CC=C2[C@@H]4[C@@H](C)[C@H](C)CC[C@]4(C)CC[C@]23C)[C@@]1(C)C(=O)O [3-Acetyl-beta-boswellic acid],66.7,
Nc1ncnc2c1ncn2[C@H]1C[C@H](O)[C@@H](CO)O1 [2'-Deoxyadenosine monohydrate],,-2.3
CC(=O)O[C@H]1C[C@@]2(C)[C@@H](C[C@@H](O)[C@H]3[C@@]4(C)CC[C@@H](O)[C@@H](C)[C@@H]4CC[C@@]32C)/C1=C(\CCC=C(C)C)C(=O)O [Fusidic acid (sodium salt)],1.2,
CC(=O)NCCCC[C@H](N)C(=O)O [Nepsilon-Acetyl-L-lysine],-0.2,
COc1ccc(-c2oc3c(CC=C(C)C)c(O)cc(O)c3c(=O)c2O[C@@H]2O[C@@H](C)[C@H](O)[C@@H](O)[C@H]2O)cc1 [Baohuoside I],70.2,
CC(C)=CCc1c(-c2ccc(O)cc2O)oc2c(CC=C(C)C)c(O)cc(O)c2c1=O [Mulberrin],51.7,
CCC/C=C1\OC(=O)C2=C1CC[C@H]1[C@H]3C=C4C(=O)O/C(=C\CCC)[C@@]4(CC3)[C@@H]21 [Levistolide A],77.4,
O=C(O)[C@H](O)[C@H](O)[C@@H](O)[C@H](O)[C@H](O)CO [NSC 42196],3.4,
Nc1ncnc2c1ncn2[C@@H]1C[C@H](CO)[C@@H](O)[C@H]1O [Aristeromycin],53.9,
O=S(=O)(O)CCO [Isethionic acid sodium salt],-0.5,
"O=C(CC(=O)c1ccccc1)c1ccccc1 [DBM, dibenzoylmethane]",102.9,
COc1nccc(N)n1 [2-O-Methylcytosine],0.2,
CC(C)=CCc1cc(-c2coc3cc(O)ccc3c2=O)ccc1O [Neobavaisoflavone],18.1,
